Activity calls are given as the source filed them. The calls were made as follows: active = hit-call score of the fitted dose curve at least 0.9, where 1 is the maximum; inactive = score below 0.9.

Read-out in this test: adenosine kinase (ADK) gene, ADK (gene 132)
Briefly: LTEA_HepaRG_ADK: Life Technologies and Expression Analysis (LTEA) Assay for adenosine kinase (ADK) gene using HepaRG (AID 2283471). Particulars: mRNA level, 48 h; actives raise or lower the signal. As to the method:
LTEA_HepaRG is a cell based, multiplexed-readout assay that uses HepaRG, a human liver cell line, with measurements taken at 48 hours after chemical dosing on a 96-well plate.LTEA_HepaRG_ADK is one of 102 assay component(s) measured in the LTEA HepaRG cell culture assay. It is a marker of Steatosis.Data from the assay component LTEA_HepaRG_ADK was analyzed into 1 endpoint. This assay endpoint, LTEA_HepaRG_ADK, was analyzed with bidirectional fitting relative to DMSO as the negative control and baseline of activity. Using a type of inducible reporter, measures of mRNA induction for gain or loss-of-signal activity can be used to understand regulation of transcription factor activity. To generalize the intended target to other relatable targets, this assay endpoint is annotated to the kinase intended target family, where the subfamily is steatosis.
A total of 1060 chemcials from the ToxCast library were tested in eight-point concentration-response experiments. Cell culture and cytotoxicity assays were conducted at Thermo Fisher Scientific's Custom Services facility (Madison, WI). A single lot of human HepaRG cells (Thermo Fisher Scientific, Frederick, MD) was used for the cell culture experiments. 96-well format collagen type I coated plates of human HepaRG cells were prepared using established methods. Briefly, cryopreserved HepaRG cells were thawed, plated at a density of approximately 100,000 cells/well in HepaRG Thaw, Plate, and General Purpose media (HPRG770, Thermo Fisher Scientific), and incubated for 48 hours. 0.5% DMSO was selected as vehicle control to balance the requisite need of DMSO in HepaRG cultures to maintain differentiation (for example, baseline metabolism, proportions of hepatocytes vs. cholangiocytes), while enabling further hepatic receptor pathway activation (for example, PXR and CAR) in response to chemical exposure. 48 hours after plating, the culture medium was replaced with HepaRG Serum-Free Incudtion Media. Cells were exposed to each test chemical in duplicate and maintained in CO2 incubators for another 48 hours. Chemical plates were thawed to room temperature and 200x concentrations of treatment groups were prepared. 8-point conentration-reponse curves were made with the highest exposure at 100 uM, followed by half-log dilutions, all in 0.5% DMSO. Each test plate contained variouse controls, induction positive controls (1mM phenobarbital), cytotoxicity positive controls ([…] aflatoxin B1), vehicle controls (0.5% DMSO), and total lysis controls (0.5% DMSO). Cell morphology images were taken using an Essen IncuCyte FLR automated microscope, with six 96-well plates imaged in about 24 minutes. Images were captured and exported and JPEG files. Spent culture media was transfered to black-well plates for the LDH assay, and remaining media was sorted at -80 C for later use. Cells were treated with RLT buffer and frozen until shipped for gene expression analysis. Total RNA was isolated from the cell suspension in 75 uL of Buffer RLT (Qiagen, Germantown, MD 20874) by Quintiles/Expression Analysis (Durham, NC) using a custom isolation procedure. Total RNA from each plate well was transferred to a preamplification plate. Fluidigm's 96.96 Dynamic ArrayTM (Fluidigm, Amsterdam, the Netherlands) technology was used for gene expression analyses by quantitative reverse transcription polymerase chain reaction (qRT-PCR, performed by Quintiles/Expression Analysis, Durham, NC)89. Standard TaqManTM Assays (Applied Biosystems/ThermoFisher Scientific, Foster City, CA) were used to assess the expression of 93 genes selected based on their selectivity and sensitivity to important hepatic receptors known to be modulated by environmental chemicals; importance in human hepatocyte functionality; and hepatotoxicity. […]
Consider `C[C@]12CC[C@@H]3c4ccc(O)cc4CC[C@H]3[C@@H]1CCC2=O`, for which the call was inactive. For orientation: AC50 means the concentration at which the activity in the assay is half-maximal. With `CC(=O)N1CCN(c2ccc(OC[C@H]3CO[C@](Cn4ccnc4)(c4ccc(Cl)cc4Cl)O3)cc2)CC1`, the AC50 is 65 µM (active).

Take `CCCCCc1ccc(N)cc1`: the molecule was called inactive. On to `CN1C(=O)CC[C@H]1c1cccnc1`, for which the outcome was inactive.

For the molecule `CCCCCCCCCCCC[N+](C)(C)C`, the outcome was inactive. Still for that read-out and setting: the value for `CCCCOC(=O)CC(CC(=O)OCCCC)(OC(C)=O)C(=O)OCCCC` was “inactive”; that for `Cc1cccc2ccccc12` was “inactive”. On to `CCCOC(=O)c1cc(O)c(O)c(O)c1`, for which the result was inactive.

Turning to `O=C1c2ccccc2C(=O)N1CCc1noc(-c2ccc(CN3CCCCCC3)s2)n1`, the molecule was classed as inactive. The same measure, in the same setting: the value for `Cc1oc2c(NC(=O)c3c(Cl)cccc3Cl)cccc2c1C(C)(C)O` was “inactive”. On to `COc1ccc2cc(S(=O)(=O)N[C@H](CC(=O)N[C@H](Cc3ccc(CN4[C@H](C)CCC[C@@H]4C)cc3)C(=O)N(C)C(C)C)c3ccc4c(c3)OCO4)ccc2c1`, for which the AC50 is 13.3 µM (active). Turning to `CCCCCCCCCCCO`, the outcome was inactive.

As to `CCN(Cc1cccnc1)C(=O)c1cccc(Cl)c1[C@]1(C)C(=O)N(Cc2ccc(OC)cc2OC)c2ccc(Cl)cc21`, the result was inactive. The same measure, in the same setting: the value for `CC(C)(O)c1ccc(CNC(=O)c2cccnc2Oc2ccc3nonc3c2)cc1` was “inactive”. Consider `NCc1cccc(C2CCN(C(=O)c3ccc(C#Cc4ccccc4F)o3)CC2)c1`, for which the molecule was classed as inactive. On the same count and under the same terms, the value for `O=C=NCCCCCCN=C=O` was “inactive”; that for `CCOC(=O)O[C@H](C)OC(=O)c1ccc2c(c1)cc(C(=O)NC1CCN(C(C)C)CC1)n2Cc1cc(-c2ccc(Cl)s2)on1` was “inactive”; that for `CCCCCCCCOC(=O)c1cc(O)c(O)c(O)c1` was “inactive”. For the molecule `CCCCCCCCCC(=O)O`, the molecule was classed as inactive. `CC[C@@H]1C[C@H](N(Cc2cc(C(F)(F)F)cc(C(F)(F)F)c2)C(C)=O)c2cc(C(F)(F)F)ccc2N1C(=O)OC(C)C`: the molecule was classed as inactive. Turning to `O=C(Nc1ccc(Cl)cc1)Nc1ccc(Cl)c(Cl)c1`, the AC50 was 22.6 µM (active).

As for `O=CCCCC=O`, the result was inactive. In the case of `COc1cccc([C@H](O)C2CCN(CCc3ccc(F)cc3)CC2)c1OC`, the molecule was called inactive. With `CN1C(=O)N(c2ccccc2Br)Cc2cnc(Nc3ccc4c(c3)OCC(CO)O4)nc21` (stereo not given), the AC50 was 88.9 µM (active). Turning to `CCO[Si](CCCNC(N)=O)(OCC)OCC`, the result was inactive. Same read-out and setting: the entry for `O=C1CCC(C2CCCCC2)CC1` is “inactive”. Consider `CCCCCCCCCCCCO`, for which the molecule was called inactive. The same measure, in the same setting: the entry for `Cc1ccc(C(C)C)cc1` is “inactive”.

Regarding `CC(O)CC(C)(C)O` (stereo not given), the call was inactive. Consider `CCCCOC(=O)c1ccc(O)cc1`, for which the outcome was inactive.

Turning to `CN(C)C(=O)C1(N2CCCCC2)CCN(CC[C@@]2(c3ccc(Cl)c(Cl)c3)CN(C(=O)c3ccccc3)CCO2)CC1`, the result was inactive.

On to `CCCC(=O)OCCC(C)C`, for which the call was inactive.

For `Oc1ccccc1`, the call was inactive. The same measure, in the same setting: the value for `O=C(OCCCCCCOC(=O)c1ccccc1)c1ccccc1` was “inactive”; that for `C[C@]12CC[C@@H]3c4ccc(O)cc4CC[C@H]3[C@@H]1CC[C@H]2O` was “inactive”; that for `O=c1[nH]sc2ccccc12` was “inactive”. For `CC/C(=C(/CC)c1ccc(O)cc1)c1ccc(O)cc1`, the AC50 was 94.1 µM (active). On the same count and under the same terms, the value for `Cc1cc2c(cc1C(F)(F)F)N(C(=O)Nc1ccc(Oc3cccnc3C)nc1)CC2` was 82.4 µM (active). For the molecule `CC1=CC(=O)/C(=C(/C)O)C(=O)O1`, the outcome was inactive. In the case of `c1ccc2n[nH]nc2c1`, the outcome was inactive.

(Values after PubChem BioAssay (EPA / NIEHS).)
